According to PubChem BioAssay AID1745850 (National Center for Advancing Translational Sciences (NCATS), 2022):
Screen size: about 2,100 compounds; about 260 (12%) were called active. Not shown: some 58% with an inconclusive outcome. The list shows a part of the results. Unmarked numbers belong to inactive results. Calls come from the whole dose curve; as a rule, active = well fitted cell-killing curve with a large enough effect; inconclusive = small, poorly fitted or top-dose-only effect, or effect the other way; inactive = flat fitted curve, though single readings scatter.

Experiment: Viability Counterscreen for Confirmatory qHTS for Inhibitors of ATXN expression; note: nearly all actives have a fitted effect of over 50% in size
Conditions: HEK-293 ATXN2-luc cells viability, CellTiter-Fluor, 24 h; activity change, negative = cytotoxicity: at the top concentration
Method in brief: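 Cells with an ATXN2-luciferase reporter were dosed in a dilution series for 24 h at 37 degrees C. Viability was read first with Gly-Phe-AFC at 25 uM final (fluorescence, ex 405/em 540), then SteadyGlo luminescence. Medium-only wells defined 100% inhibition.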
Potency is the fitted concentration of half-maximal effect.

Compound	activity change, negative = cytotoxicity	Potency
Cc1ccc(C(=O)N/N=C/c2nc3ccccc3n2C)cc1	-26.8% [at 57.5 µM]	
C/C(=N\NC(=O)CN1CCCCC1)c1ccccc1O	-9.43%	
Cc1cccc(/C=N/NC(=O)c2cccc(Cl)c2)n1	-18.5%	
O=C(CSc1nnnn1-c1ccccc1)Nc1nsc(-c2ccccc2)n1	-13.5% [at 57.5 µM]	
CC(C)COCc1ccc(O)c2ncccc12	-28.8%	
CN(C)CCNc1ccc2ncn3c4ccc(O)cc4c(=O)c1c23	-23.3%	
CN(C)S(=O)(=O)c1cccc(N2C(=O)CC3(CCCCC3)CC2=O)c1	-6.16%	
O=C(/C=C/Nc1ccc(S(=O)(=O)Nc2ncccn2)cc1)c1ccc(Cl)c(Cl)c1	-21.3% [at 57.5 µM]	
NC(=O)CC(NC(=O)Cc1ccc(Br)cc1)c1ccc(NC2CCCC2)c([N+](=O)[O-])c1 (stereo not drawn)	-17.4%	
COc1ccc(CC(N)c2csc(Nc3ccc(C(=O)c4ccccc4)cc3)n2)cc1 (stereo not drawn)	-23%	
O=C(NCC1CCCO1)c1cccc(Oc2ccc([N+](=O)[O-])cc2Cl)c1 (stereo not drawn)	-10.9%	
Cc1cc(C)c2c(CC(=O)Nc3ccc(Cl)cn3)coc2c1	-4.58%	
CCn1c2ccccc2c2cc(/C=C(/C#N)C(N)=S)ccc21	-21.4%	
CCn1c(C)nc2cc(C(=O)N/N=C/c3cccc(OC)c3O)ccc21	-17.1%	
CCN(CC)CCNc1ccnc2cc(Cl)ccc12	-14%	
CC1CCCN(S(=O)(=O)c2ccc(C(=O)Nc3nnc(-c4ccccc4Cl)o3)cc2)C1 (stereo not drawn)	-17.5%	
O=C(CNC(=O)c1cccc(Br)c1)N/N=C/c1cc(Br)cc(Br)c1O	-26.1% [at 57.5 µM]	
CCOC(=O)c1ccc(NC(=O)c2nc[nH]c2C(=O)N[C@H](C)c2ccccc2)cc1	1.71%	
O=C(CN1CCCc2ccccc21)N/N=C/c1ccccc1O	-21.2%	
Cc1nc(SCc2ccc(C(=O)O)cc2)nc2c1CCCC2	-2.72%	
COc1ccc(N=Cc2cc3c(cc2O)OC(N)=C(C#N)C3c2ccccc2)cc1 (stereo not drawn)	-26.4%	
COCc1cc(CN2CCCC2)c(O)c2ncccc12	-19.9%	
NS(=O)(=O)c1ccc(NC(=O)COC(=O)c2c3c(nc4ccccc24)/C(=C\c2ccc4c(c2)OCO4)CCC3)cc1	-16.4% [at 57.5 µM]	

Compound	activity change, negative = cytotoxicity	Potency
Cc1nnc(SCC(N)=O)n1CC1CCCO1 (stereo not drawn)	-18.5% [at 57.5 µM]	
O=C(CN1C(=O)c2ccccc2S1(=O)=O)N1CCc2ccccc21	-6.71%	
Cc1ccc2c(c1)-c1c(cnn1CC(=O)N1CCCN(Cc3ccccc3F)C1)CO2	-26.7%	
OC(c1cc(-c2cccc(Cl)c2)nc2ccccc12)C1CCCCN1 (stereo not drawn)		28.2 µM (active)
Cn1c2c(c(=O)[nH]c1=O)C(c1cccc(O)c1)C1=C(N2)c2ccccc2C1=O (stereo not drawn)		22.4 µM (active)
COc1ccc(C(NC(C)=O)c2cc(Cl)c3cccnc3c2O)cc1 (stereo not drawn)		8.91 µM (active)
CCCCSc1nc(C)cc(SCC(=O)N/N=C/c2cccc(OC)c2O)n1	-21.9%	
CCOc1cc(/C=N/Nc2cc(C)nc(-n3nc(C)cc3C)n2)ccc1O		3.98 µM (active)
O=C(N/N=C/c1ccccc1O)c1cccc(C(F)(F)F)c1	-7.41%	
Nc1ccc(OC(=O)Nc2ccc(O)cc2)cc1	-23.8% [at 57.5 µM]	
CCCOc1ccc(C(=O)NC(=S)NNC(=O)c2c(-c3ccccc3)noc2C)cc1	1.64%	
CN1CCN(c2cc(-c3cc(O)c4ncccc4c3)ccn2)CC1		31.6 µM (active)
CCCCC(=O)N(CCOC)c1nnc(-c2ccccc2C)s1	-13.5% [at 57.5 µM]	
COc1ccc(C(=O)Nn2c(SCC(=O)c3ccccc3)nc3ccccc3c2=O)cc1	-26% [at 57.5 µM]	
O=C(CSc1nc2ncc(Br)cc2[nH]1)Nc1ccccc1-c1ccccc1	-20.4% [at 57.5 µM]	
CC1(C)Cc2ccccc2C2=NNC(=O)C2=N1		28.2 µM (active)
Cc1nnc(SC(C)C(=O)Nc2ccc(Cl)cn2)n1Cc1ccccc1 (stereo not drawn)	-12.7% [at 57.5 µM]	
CO[C@@]12[C@@H]3N[C@@H]3CN1C1=C(C(=O)C(N)=C(C)C1=O)[C@@H]2COC(N)=O	9.55%	
Cc1onc(-c2ccccc2)c1C(=O)N/N=C/c1c[nH]c2ccccc12	-15.8% [at 57.5 µM]	
O=[N+]([O-])c1ccc(O)c(/C=N/Nc2ncnc3c2cnn3-c2ccccc2)c1		12.6 µM (active)
CC1(C)Cc2c(ccc3ccccc23)C2=C(C(=O)N3CCCC3)C(=O)C(=O)N21	-14.3% [at 57.5 µM]	
Cc1ccc(NC(=O)C2CCN(S(=O)(=O)c3ccc(N4CCCC4=O)cc3)CC2)cc1Cl	-8.48%	
CCN(c1ccccc1)S(=O)(=O)c1ccc(C(=O)N(CCCN(C)C)c2nc3c(C)cccc3s2)cc1		20 µM (active)

Compound	activity change, negative = cytotoxicity	Potency
Cc1ccc(OCCNC(=O)c2cncc(Br)c2)cc1C	-20.8% [at 57.5 µM]	
Cc1ccc(S(=O)(=O)/C(=C/Cl)NC(=O)c2ccccc2)cc1		22.4 µM (active)
Oc1c(C(Nc2nccs2)c2ccc(C(F)(F)F)cc2)ccc2cccnc12 (stereo not drawn)		15.8 µM (active)
CCn1c(CCC(=O)Nc2nc3c(s2)CCCC3)nc2cc(S(=O)(=O)N(C)C)ccc21	-6.64%	
CC(=O)Nc1cc(-c2ccc(C(=O)NC3CC3)cc2)cn2c(-c3cccc(C(C)=O)c3)cnc12	-20.7% [at 57.5 µM]	
CCN(CC)S(=O)(=O)c1cccc(C(=O)N/N=C(\C)c2ccc(O)cc2O)c1	-17.5% [at 57.5 µM]	
CC(Sc1ccc(Cl)cc1)C(=O)NNC(=O)c1ccccc1O (stereo not drawn)	-10%	
Nc1c(C(=O)NCc2ccccc2)c2nc3ccccc3nc2n1-c1ccc2c(c1)OCO2	-23.9%	
CCn1c2ccccc2c2cc(/C=N/n3cnnc3)ccc21	-18.4%	
CCOC(=O)N1CCN(Cc2cc(Cl)c3cccnc3c2O)CC1	-24.9%	
CCC1=C(CC2NCCc3ccccc32)CC2c3cc(OC)c(OC)cc3CCN2C1 (stereo not drawn)		10 µM (active)
CC1CCCCN1S(=O)(=O)c1ccc(C(=O)Nc2nnc(-c3ccccc3Cl)o2)cc1 (stereo not drawn)	-5.8%	
COCCCn1c(N)c(-c2nc3ccccc3n2C)c2nc3ccccc3nc21	-3.25% [at 57.5 µM]	
CCOC(=O)N1CCN(S(=O)(=O)c2ccc(C(=O)NNc3nc4c(C)cc(C)cc4s3)cc2)CC1	-28.2%	
CCN(Cc1ccccc1)S(=O)(=O)c1ccc(C(=O)Nc2nnc(C3CC3)o2)cc1	-14.9%	
CC(=O)c1ccc(N2CCN(CC(O)COC(c3ccccc3)c3ccccc3)CC2)cc1 (stereo not drawn)	-7.3%	
Cc1cc2c(c(/C=C/C(=O)c3ccccc3)c1)OC1(C=C2)Oc2ccccc2C(=O)N1C (stereo not drawn)		25.1 µM (active)
Cc1ccc(-c2c(C#N)c(N)n3c(nc4ccccc43)c2C#N)cc1	-27.3% [at 57.5 µM]	
COc1ccccc1Cc1c(-c2ccco2)nc2c(C)cc(Br)cn12		10 µM (active)
OC1(c2ccc(Br)cc2)CCNCC1	-4.89%	
Cc1ccc(S(=O)(=O)c2cc3cc(Br)ccc3oc2=O)cc1	-3.3% [at 57.5 µM]	
C/C(=N\NC(=O)c1cccc2ccccc12)c1ccccn1		6.31 µM (active)
